This note sets out measurements from PubChem BioAssay AID588674 (Broad Institute, 2011).

Out of some 360,000 compounds screened, about 1,800 (0.5%) were called active.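 The calls were made as follows: active = mean inhibition of at least 75% with every replicate also reaching 75%; inconclusive = mean inhibition at least 75% but some replicate below; inactive = mean inhibition below 75%.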 This excerpt belongs to a sample that is enriched for actives.

This test in a line: Shn3 3'UTR reporter decrease in osteoblasts – cell-based, Clone20 osteoblasts, firefly luciferase, set 2, Schnurri-3 inhibitor project, primary screen (AID 588674).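 Also: 0% = median of neutral control wells and 100% = pilot-screen positive control compound.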 The conditions noted are these: Clone20 osteoblast Shn3 3'UTR firefly luciferase, 24 h; at 12.5 µM; hits give high values.
In the case of `CCOC(=O)/C(=C\c1ccc([N+](=O)[O-])cc1)C(=O)c1cc(C(C)=O)c(Nc2ccccc2)s1`, the inhibition is 97.8% (active).
In the case of `C=CCn1c(C)cc(C2=NNC(=NCC)SC2)c1C`, the inhibition was 91% (active).
In the case of `CCCOC(=O)c1[nH]c2c(c1C)C(=O)CC(c1cccs1)C2` (centres undefined), the inhibition was 24.4% (inactive).
With `S=C(NN=Cc1ccccn1)Nc1ccccn1`, the inhibition was 67.3% (inactive).
With `c1ccc(-c2nccc(-c3ccc(-n4cnc5ccccc54)cc3)n2)nc1`, the inhibition was 11.2% (inactive).
As to `O=C(NC1=NCCS1)c1ccc(Cl)s1`, the inhibition was -84.7% (inactive).
Next, `N#Cc1c(-c2ccc(F)cc2)cc(C2CC2)nc1SCC(=O)c1cccs1`: -3.6% (inactive).
For `Cc1ccsc1CNn1cnnc1SCc1ccccc1F`, the inhibition is 5.38% (inactive).
Turning to `COc1cccc(CNC(=O)C(=O)NCCC2CCCCN2S(=O)(=O)c2ccc(C)cc2)c1` (centres undefined), the inhibition was 13.1% (inactive).
`Cc1ccc(-n2c(=O)c(C#N)cc3c(=O)n4ccccc4nc32)cc1C`: the inhibition is 6.55% (inactive).
For the compound `Cc1noc(C)c1S(=O)(=O)N(C)C[C@H]1Oc2c(NC(=O)Nc3ccc4c(c3)OCO4)cccc2C(=O)N([C@H](C)CO)C[C@@H]1C`, the inhibition is 17.8% (inactive).
As to `CCNC(=S)N1CCN(c2ncccn2)CC1`, the inhibition is -18.4% (inactive).
Turning to `N#Cc1ccc(S(=O)(=O)NCC(=O)OCC(=O)NCCc2ccccc2)cc1`, the inhibition is 1.43% (inactive).
As to `COCCNS(=O)(=O)c1cc(Br)ccc1OC`, the inhibition is -12.3% (inactive).
As to `CC1CCC(N2CC(=O)N(Cc3ccc4c(c3)OCO4)C(c3ccc(F)cc3)C2=O)CC1` (centres undefined), the inhibition is 7.77% (inactive).
With `COC(=O)Cc1ccc(OC2(C)CCN(Cc3ccc4c(c3)OCCO4)C2)cc1` (centres undefined), the inhibition was -22.2% (inactive).
Next, `c1ccc(CNc2ncnc3[nH]ncc23)cc1`: 14.2% (inactive); `O=C(CN1C(=O)NC2(CCOc3ccccc32)C1=O)NCc1ccc(F)cc1` (centres undefined): -2.61% (inactive).
As to `O=C(NCCCN1CCCCC1)C1CCCN(c2ncnc3c2nc2n3CCCCC2)C1` (centres undefined), the inhibition was 2.4% (inactive).
For the compound `C[C@H](NC(=O)c1[nH]cnc1C(=O)Nc1nccs1)c1ccccc1`, the inhibition is -5.6% (inactive).
Next, `COc1ccc(CCNC(=O)CN(C)S(=O)(=O)c2ccc3nc(C)sc3c2)cc1OC`: -10.6% (inactive); `Fc1cccc2ncnc(OCc3ccccc3)c12`: 18% (inactive).
In the case of `COc1ccc(CN2CCOC2=O)cc1OC`, the inhibition is 15.9% (inactive).
With `COC(=O)CN1C(=O)C(C)(C)Oc2ccc(C(=O)Nc3cccc(OC)c3)cc21`, the inhibition is 3.92% (inactive).
Regarding `COc1ccccc1/C=C/C=N/n1c(-c2ccc(Cl)cc2Cl)n[nH]c1=S`, the inhibition was -1.5% (inactive).
Regarding `COc1ccc(C(c2nnnn2C2CCCC2)N2CCN(C/C=C/c3ccccc3)CC2)cc1` (centres undefined), the inhibition is 16.4% (inactive).
With `Cn1cccc1Cc1nnc(SCC(=O)NCCc2ccccc2)n1-c1ccc(F)cc1`, the inhibition was 87.9% (active).
With `COc1ccc(CNc2ncnc3ccccc23)cc1`, the inhibition was 86.1% (active).
For the compound `Cn1c2c(c(=O)n(C)c1=O)C1c3ccccc3OCC1C(C)(C)O2` (centres undefined), the inhibition is -0.463% (inactive).
Regarding `CC(C)(C)c1ccc(/C=C2\Oc3c(ccc(O)c3CN3CCN(CCO)CC3)C2=O)cc1`, the inhibition was 7.57% (inactive).
The result for `COc1ccc(-c2ccc(Nc3ccc(S(=O)(=O)N4CCCC4)cc3)nn2)cc1OC` reads 91.7% (active).
For `COc1ccc(NC(=O)C2Cc3c(-c4cccc(NC(C)=O)c4)ccnc3O2)cc1OC` (centres undefined), the inhibition is 47.1% (inactive).
For `O=C(Nc1cc2c3c(c1)C1CCCC1CN3CC1CCCC21)c1ccc([N+](=O)[O-])cc1` (centres undefined), the inhibition was 88.9% (active).
For the compound `CC(=O)Nc1ccc(N2C(=O)CCC2=O)cc1C`, the inhibition was -1.51% (inactive).
Take `O=C(NN=Cc1ccc2c(c1)CCC2)c1ccccc1O`: the inhibition was -68.8% (inactive).
As to `CNS(=O)(=O)c1ccc2c(c1)[nH]c(=S)n2C`, the inhibition was 12.3% (inactive).
`COc1ccccc1C(=O)NC(=S)Nc1ccc(N2CCOCC2)cc1`: the inhibition is -4.89% (inactive).
Take `CC(C)(C)Nc1nc(-c2ccccn2)nc2ccccc12`: the inhibition was 89.7% (active).
In the case of `C/C(=N\NC(=O)C1(C)CC1(Br)Br)c1ccc(C)cc1C` (centres undefined), the inhibition is 8.35% (inactive).
With `COc1cncc(-c2cnc3sc(NCCc4ccccn4)nn23)c1`, the inhibition is 21.9% (inactive).
In the case of `COCCCNC(=O)Cn1cc(C(=O)C2CC2)c2ccccc21`, the inhibition is 11.6% (inactive).
Turning to `CCCCCCCCCCOC(=O)Cn1c(COc2ccc(C)cc2)[n+](C)c2ccccc21`, the inhibition is 94.3% (active).
With `O=C(NCCc1ccccc1)c1cccc(NC(=O)c2ccccc2)c1`, the inhibition was -14.5% (inactive).
Consider `O=C(NCC1CCCCC1)c1cc(S(=O)(=O)N2CCCCC2)ccc1N1CCOCC1`, for which the inhibition is -9.53% (inactive).
Next, `O=C(Nc1nnc(-c2ccc(F)cc2)s1)c1c(F)cccc1Cl`: -31.5% (inactive); `O=C(Cn1cc(C(=O)C2CC2)c2ccccc21)Nc1ccccc1Cl`: 87.4% (active); `COc1ccccc1NC(=S)N1CCN(C(c2ccccc2)c2ccccc2)CC1`: 13.3% (inactive).
As for `Cc1nn(Cc2ccccc2Cl)c(C)c1NC(=O)Cn1nc([N+](=O)[O-])c(Cl)c1C`, the inhibition was 3.56% (inactive).
For the compound `COc1ccc(CC(N)c2csc(NC(=O)NC(c3ccccc3)c3ccccc3)n2)cc1` (centres undefined), the inhibition was 80.7% (inactive).
In the case of `CCCCc1ccc(NC(=S)N2CCCC(CO)C2)cc1` (centres undefined), the inhibition was -84.4% (inactive).
`CCCCNc1nc2c(c(=O)n(C)c(=O)n2C)n1Cc1cccc(OC)c1`: the inhibition was 86.7% (active).
Turning to `Cc1ccc(NC(=O)CN(C)CC(=O)Nc2cccc(F)c2)cc1[N+](=O)[O-]`, the inhibition is 90.8% (active).
Regarding `Cc1onc(-c2ccccc2Cl)c1C(=O)N(Cc1ccc(N(C)C)cc1)C(C)C`, the inhibition was 15% (inactive).
For `CCCCCCCCCCOC(=O)C[N+](C)(C)CC1CCCCC1O` (centres undefined), the inhibition is 2.65% (inactive).
For `COc1cc(CNc2ncnc3c2ncn3[C@H]2CN(Cc3cccs3)C[C@@H](CO)O2)cc(OC)c1OC`, the inhibition was -5.77% (inactive).
Take `COc1ccc(S(=O)(=O)N2CCCCCC2)cc1NC(=O)Cc1ccc(OC)c(OC)c1`: the inhibition was 6.94% (inactive).
Regarding `CCOc1c(Nc2cccc(Cl)c2)c(=O)c1=O`, the inhibition was -16.6% (inactive).
Turning to `CC(=O)/C(=N\Nc1ccc(Cl)cc1Cl)Sc1cccc2cccnc12`, the inhibition was 93% (active).
In the case of `CN(CC(=O)Nc1cccc(F)c1)C(=O)C1=COCCO1`, the inhibition was -7.61% (inactive).
As for `COc1cc(SC)ccc1C(=O)Nc1nc(C)cs1`, the inhibition is 86.2% (active).
Consider `C/C(=N\NC(=O)c1ccccc1F)c1ccccn1`, for which the inhibition is 94.8% (active).
As to `Cc1cc(C)nc(SC(C)C(=O)N/N=C/c2cccs2)n1` (centres undefined), the inhibition is 4.78% (inactive).
Consider `CC(C)Cn1cnc2c(SCc3ccc(Cl)cc3)nc(N)nc21`, for which the inhibition is 11.7% (inactive).
For the compound `Cc1ccsc1C(=O)N[C@@H](C)c1nnc2ccccn12`, the inhibition was 1.01% (inactive).
